About 2,000 (36%) of roughly 5,500 compounds were called active. Inconclusive results (about 18%) are left out. No stated cut-off is given here; in the data, active means normalized growth mostly below about 0.91 (no sharp cut-off); inconclusive means no clear call, values can overlap the other calls; inactive means mostly above about 0.92. The list shows a part of the results.
Test: chemical genetic growth profiling, strain panel (AID 1159580);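 further: tested at 20 µM; growth read once vehicle control cultures reached saturation at 30 °C; 1 = growth at the plate median or of vehicle wells; lower values mean less growth of the strain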
Settings: S. cerevisiae deletion strains, growth OD

Measured: normalized growth

COC(=O)CCC(C)C1CCC2C3CC[C@@H]4C[C@H](O)CC[C@]4(C)C3C[C@H](O)[C@]12C (some centres undefined)
active: locus YLR027C, strain aat2, hits give low values 0.918 | locus YLR113W, strain HOG1, hits give low values 0.439 | locus YLR262C, strain YPT6 (second series), hits give low values 0.776 | locus YLR320W, strain mms22, hits give low values 0.812 | locus YLR330W, strain CHS5, hits give low values 0.903 | locus YLR342W, strain FKS1, hits give low values 0.699 | locus YLR418C, strain cdc73, hits give low values 0.77 | locus YMR205C, strain PFK2, hits give low values 0.846 | locus YNL071W, strain lat1, hits give low values 0.72 | locus YOR184W, strain ser1, hits give low values 0.853 | locus YOR231W, strain MKK1, hits give low values 0.814 | locus YPL051W, strain arl3, hits give low values 0.913 | locus YPL256C, strain CLN2, hits give low values 0.8
inactive: locus YJR043C, strain POL32, hits give low values 1.02 | locus YJR066W, strain TOR1, hits give low values 0.941 | locus YKL009W, strain mrt4, hits give low values 0.959 | locus YKL068W, hits give low values 0.993 | locus YKL085W, strain MDH1 (second series), hits give low values 0.991 | locus YKL085W, strain MDH1, hits give low values 0.991 | locus YKL160W, strain elf1, hits give low values 0.92 | locus YKL190W, strain CNB1, hits give low values 1.02 | locus YKR001C, strain vps1, hits give low values 0.931 | locus YKR026C, strain gcn3, hits give low values 1 | locus YKR091W, strain srl3, hits give low values 0.993 | locus YLL001W, strain dnm1, hits give low values 0.99 | locus YLL026W, hits give low values 0.986 | locus YLL041C, strain sdh2, hits give low values 1.01 | locus YLR039C, strain RIC1, hits give low values 0.88 | locus YLR058C, strain SHM2, hits give low values 0.972 | locus YLR102C, strain apc9, hits give low values 1.01 | locus YLR221C, strain rsa3, hits give low values 0.932 | locus YLR258W, strain gsy2, hits give low values 0.958 | locus YLR262C, strain YPT6, hits give low values 0.792 | locus YLR268W, strain sec22, hits give low values 1 | locus YLR342W, strain FKS1 (second series), hits give low values 0.933 | locus YLR357W, strain rsc2, hits give low values 0.982 | locus YLR370C, strain arc18, hits give low values 0.998 | locus YLR371W, strain rom2, hits give low values 1.01 | locus YLR384C, strain iki3, hits give low values 0.992 | locus YML016C, strain PPZ1, hits give low values 1.05 | locus YML032C, strain rad52, hits give low values 0.981 | locus YML120C, strain ndi1, hits give low values 0.988 | locus YML124C, strain tub3, hits give low values 1 | locus YMR058W, strain fet3, hits give low values 0.976 | locus YMR078C, strain ctf18, hits give low values 1.01 | locus YMR125W, strain sto1, hits give low values 0.983 | locus YMR129W, hits give low values 1 | locus YMR223W, strain ubp8, hits give low values 0.98 | locus YMR231W, strain pep5, hits give low values 0.977 | locus YMR263W, strain SAP30, hits give low values 0.998 | locus YMR307W, strain GAS1, hits give low values 0.843 | locus YNL067W, strain RPL9B, hits give low values 0.98 | locus YNL153C, strain GIM3, hits give low values 0.982 | locus YNL183C, strain NPR1, hits give low values 0.908 | locus YNL209W, strain ssb2, hits give low values 1 | locus YNL233W, strain BNI4, hits give low values 0.927 | locus YNL248C, strain rpa49, hits give low values 1.04 | locus YNL250W, strain rad50, hits give low values 1.04 | locus YNL271C, strain bni1, hits give low values 1.01 | locus YNL298W, strain CLA4, hits give low values 1.05 | locus YNL307C, strain MCK1, hits give low values 0.917 | locus YNL322C, strain KRE1 (second series), hits give low values 0.999 | locus YNL322C, strain KRE1, hits give low values 1.01 | locus YNR049C, strain mso1, hits give low values 0.99 | locus YNR052C, strain pop2, hits give low values 0.971 | locus YOL006C, strain TOP1, hits give low values 0.909 | locus YOL012C, strain htz1 0.571 | locus YOL147C, strain pex11, hits give low values 1.02 | locus YOR001W, strain rrp6, hits give low values 0.995 | locus YOR061W, strain CKA2, hits give low values 0.999 | locus YOR069W, strain VPS5, hits give low values 1.02 | locus YOR070C, strain gyp1, hits give low values 0.971 | locus YOR080W, strain dia2, hits give low values 1.01 | locus YOR083W, strain WHI5, hits give low values 0.984 | locus YOR106W, strain vam3, hits give low values 0.933 | locus YOR136W, strain idh2, hits give low values 1.01 | locus YOR144C, strain elg1, hits give low values 1.01 | locus YOR265W, strain rbl2, hits give low values 0.98 | locus YOR270C, strain vph1, hits give low values 0.99 | locus YOR290C, strain snf2, hits give low values 1.01 | locus YOR316C, strain cot1, hits give low values 1.01 | locus YPL078C, strain atp4, hits give low values 0.943 | locus YPL106C, strain sse1, hits give low values 0.989 | locus YPL240C, strain hsp82, hits give low values 0.992 | locus YPR119W, strain clb2, hits give low values 0.994 | locus YPR141C, strain kar3, hits give low values 1.01 | locus YPR163C, strain tif3, hits give low values 1.02 | locus YPR167C, strain met16, hits give low values 1.02 | strain wtn01, hits give low values 1.03

Reference: PubChem BioAssay AID1159580 (chemical genetic matrix, 2015)
